HCMV inh: inhibitors of human cytomegalovirus; 410,000 compounds, 4.5% hits; HFF cells, HCMV-luciferase reporter, 72 h; active compounds read low; activity change, negative = inhibition, % at 57.5 µM; in the data active = activity change below about -60%; inconclusive = no clear call, values can overlap the other calls; inactive = above about -39%
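After 16 h attachment at 37C, HFF cells received test compound and HCMV-luciferase (1 PFU/cell); reporter luminescence read 72 h later, data normalized against buffer-only and known inhibitor Salinomycin.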
Marburg entry inh: Marburg virus entry inhibition | AID 540276 | Marburg virus pseudotyped entry inhibition, cell reporter | 300,000 compounds, 1.8% hits | Potency, µM (highest dose often 37.8 µM), for the others: at the highest dose activity change, negative = inhibition, hits mostly inhibitors; calls by dose curve; tested in HEK293 cells; also: potency is read from the fitted curve at half-maximal effect
Lassa entry inh: blocks Lassa virus binding to or entry into cells; Lassa virus pseudotype entry inhibition, cell reporter; Potency, µM (highest dose often 37.9 µM), for the others: at the top dose activity change, negative = inhibition, hits mostly inhibitors; 300,000 compounds, 1.2% hits; calls by dose curve; tested in HEK293 cells; also: potency is read from the fitted curve at half-maximal effect; nearly all actives have a fitted effect of over 50% in size
HCV inh: HCV inhibition | Huh7.5.1 HCVcc-Cre infection, luciferase reporter, 44 h | AID 651820 | 340,000 compounds, 3.4% hits | Potency, µM (highest dose often 41.8 µM), without a hit: at the top dose activity change, negative = inhibition, hits mostly inhibitors; active = well fitted inhibition curve with a large enough effect; inconclusive = small, poorly fitted or top-dose-only effect, or another doubt; inactive = no such curve, though single readings can be large or run the other way; also: potency is read from the fitted curve at half-maximal effect
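Reporter virus HCVcc-Cre (~0.5 moi) infects cells exposed to compound; seeding density 1,000 cells/well with 4 h settling beforehand. Luminescence, 15 sec read, taken 44 h post-infection following a 15 min RT substrate incubation.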
FMDV inh: foot and mouth disease virus antiviral activity; FMDV antiviral cell-based qHTS; 410,000 compounds, 1.2% hits; AID 1159524; Potency, µM (titrated, usually from 57.9 µM), without a hit: at the top dose activity change, negative = inhibition, usual class: inhibitors; calls by dose curve; tested in HEK293T cells; also: read-out not given here; potency is read from the fitted curve at half-maximal effect; nearly all actives have a fitted effect of over 45% in size
Active calls of the source: *; ? = inconclusive; / = no result shown; [ ] = another dose, or the depositor's remark. This is a sample that favours compounds with a hit; in the whole collection about 7.9% have one here. % is scaled to controls: 0 for no effect and ±100 for the full control effect.

SMILES | HCMV inh | Marburg entry inh | Lassa entry inh | HCV inh | FMDV inh
O=C(c1cn(-c2ccccc2)nc1-c1cccs1)N1CCN(c2ccccc2)CC1 | / | ? | -28.1% | 7.08µM* | 4.1%
CCOC(=O)[C@]12Cc3ccccc3[C@H]1N(Cc1ccccc1)C(=O)c1cc(F)c(F)cc12 | ? | / | / | / | 25.1µM*
Cc1ccc(C(=O)Nc2ccc(NC(=O)c3ccco3)c(C)c2)cc1 | -27.4 | ? | ? | -28.7% | 8.2%
CCCN(C(=O)/C=C/c1nc2ccccc2s1)C1CCS(=O)(=O)C1 (stereo not given) | -8.1 | -1.2% | -15.9% | 5.4% | -6.4%
COc1ccccc1OC(C)C(=O)N1CC(=O)Nc2ccccc21 (stereo not given) | -72.2* | 3.1%[46.1 µM] | -19.8%[46.1 µM] | -17.4% | -2.3%
Cc1cc(C)cc(NS(=O)(=O)c2ccc(NC(=S)NC(=O)c3ccc(Br)o3)cc2)c1 | -76.0* | 15.8µM* | -22.2% | ? | 0.0%
CC(C)(C)OC(=O)N1CCC(c2c(C(=O)Nc3ccc4c(c3)OCCO4)cnn2-c2ccc(F)cc2F)CC1 | 0.0 | / | -26.8%[46.1 µM] | / | ?
CC(C)(C)c1ccc(C(=O)Nc2cccc3c(=O)[nH][nH]c(=O)c23)cc1 | -69.3* | ? | 7.08µM* | ? | 4.47µM*
COc1ccccc1/C=C/C(=O)N1CCCC1 | 39.2 | ? | 16.2% | -6.6% | 29.7%
CCN(CC)c1ccc(CNc2nc3ccccc3n2CCN2CCOCC2)cc1 | -26.4 | 11.2µM* | -21.7%[46.1 µM] | ? | -25.8%
Cc1c2cnn(CC(=O)NCCCN3CC(C)CC(C)C3)c(=O)c2c(C)n1Cc1ccccc1Cl (stereo not given) | -68.7* | ? | ? | -18.7% | -12.8%
Cc1cnc(NC(=O)CN2CCN(c3ccccn3)CC2)s1 | -96.9* | 4.0% | 2.0% | ? | -3.4%
Nc1nc2c(ncn2[C@@H]2O[C@H](C(=O)N[C@H](Cc3ccccc3)C(=O)NCCCc3ccccc3)[C@@H](O)[C@H]2O)c(=O)[nH]1 | 23.6 | / | / | / | /
OC12CC3C[C@H](C1)C(N1CCOCC1)[C@@H](C3)C2 (stereo not given in full) | 28.5 | / | / | 8.5% | 3.6%
COc1cc(NC(=O)c2cccs2)c(C(=O)OCC(=O)c2cc(C)n(-c3ccccc3)c2C)cc1OC | -34.0 | 3.55µM* | ? | 10.9% | 3.98µM*
COc1cc(NC(=O)c2cccs2)c(OC)cc1NC(=O)Cc1ccccc1 | -8.4 | 1.3%[46.1 µM] | / | 35.5µM* | -0.7%
CCN(CC)CCSc1nnc2c3ccccc3n(CCc3ccccc3)c2n1 | -78.9* | / | / | 10µM* | -21.4%
COc1ccc(NC(=O)CSc2ccc(-c3ccccn3)nn2)cc1OC | 1.0 | ? | ? | 2.5% | -9.5%
COc1ccc(-c2nnn(Cc3ccccc3F)n2)cc1 | 71.2 | -1.1% | 2.9% | 11.2µM* | 26.3%
COc1ccc(NS(=O)(=O)c2ccc(N3CCOCC3)c(N)c2)cc1 | -70.3* | / | / | 6.31µM* | ?
Cc1c(C(=O)NCc2ccc3c(c2)OCO3)sc(=O)n1Cc1ccc(-c2ccccc2)cc1 | -67.2* | / | / | / | -12.8%
Cc1ccc(-n2nc(CO)c(C(=O)NCCc3ccccc3)n2)cc1C | 14.6 | 0.0%[46.1 µM] | ? | / | -5.9%
CCCc1c(C(=O)N/N=C/c2ccco2)nnn1-c1nonc1N | 0.0 | / | / | -2.4% | -3.8%
COc1ccc(-c2nc(-c3cccs3)no2)cc1 | -34.8 | ? | 1.78µM* | 0.2% | 7.08µM*
CCOc1ccccc1NC(=O)N(Cc1ccc(C)o1)C1CCN(C(C)=O)CC1 | -6.2 | / | 0.2%[46.1 µM] | / | -17.1%
SMILES | HCMV inh | Marburg entry inh | Lassa entry inh | HCV inh | FMDV inh
O=C(CCCN1C(=O)C(c2ccccc2)Oc2cccnc21)Nc1ccc(Br)cc1F (stereo not given) | -104.9* | / | -20.3%[46.1 µM] | / | -20.3%
COCCNC(=O)C(C)(C)n1cc(NC(=O)COCc2ccccc2)cn1 | 0.8 | / | / | / | /
O=C1CC(C(=O)O)C(c2ccccc2)c2ccccc21 (stereo not given) | 26.4 | 2.2%[46.1 µM] | 22.0%[46.1 µM] | 15.1% | -9.6%
Cc1ccc(OCC(=O)NN2C(=O)c3ccccc3C2=O)cc1 | 56.1 | / | / | 16.7% | -9.9%
Cc1ccc(N2CC(NC(=O)c3ccccc3Br)CC2=O)cc1 (stereo not given) | 23.5 | / | 8.0%[46.1 µM] | / | -7.3%
CCOc1ccc(-c2cn(-c3ccccc3OC)c(=S)[nH]2)cc1 | -80.5* | ? | -17.1%[46.1 µM] | ? | -7.4%
Cc1cc(C(O)c2ncc(-c3ccc(Cl)cc3)[nH]2)ccc1F (stereo not given) | 14.4 | / | / | / | 4.3%
Brc1ccc(-c2nc(-c3ccccn3)no2)o1 | -6.3 | 7.94µM* | 8.91µM* | -1.4% | -58.9%
COc1ccc(NCc2nc3ccccc3n2CCOc2ccc(C)cc2)cc1 | ? | ? | ? | 8.91µM* | ?
Nc1cc(=O)[nH]c(SCC(=O)N2CCCC2)n1 | 3.0 | / | / | 15.5% | -19.8%
O=C(CSc1nncs1)Nc1nccs1 | -8.0 | 26.3%[46.1 µM] | 16.5% | 0.4% | -6.1%
O=C(c1ccc(Cl)cc1)C1CCCN(Cc2cccn2-c2cccnc2)C1 (stereo not given) | ? | -39.0%[46.1 µM] | 0.2% | -28.4% | ?
C(=N\N=C\c1ccccn1)/c1ccccn1 | 6.1 | 6.5%[46.1 µM] | 7.4%[46.1 µM] | 5.5% | 20.9%
COc1cc(/C=C(\C#N)C(=O)N2CCOCC2)cc(Br)c1O | -9.6 | ? | 11.0% | 11.0% | 0.4%
CC(C)(C)c1nc(NC(=O)Nc2ccccc2)sc1Br | -97.3* | / | / | ? | ?
CC(NC(=O)/C(=C/c1ccc(OC(F)F)cc1)c1ccccc1)c1ccccc1 (stereo not given) | -79.3* | ? | -23.0% | ? | ?
COc1ccc(Nc2ncnc3scc(-c4ccc(F)cc4)c23)cc1 | -34.6 | / | -18.4%[46.1 µM] | / | ?
O=C(NCc1ccccc1Cl)c1nnc(CS(=O)(=O)c2ccccc2)o1 | -99.4* | / | / | 1.2% | -15.3%
Cc1ccc(NC(=O)CSc2nnc(C3CC3)n2C)cc1S(=O)(=O)N1CCCCC1 | -0.7 | / | / | ? | -20.3%
CC(=O)c1ccc(N2CCN(c3ccc(S(=O)(=O)NCCN(C)C)cc3[N+](=O)[O-])CC2)cc1 | 4.0 | / | / | ? | -3.9%
COc1ccc(C(=O)N/N=C/c2ccc(OC)c(CSc3ccccn3)c2)cc1 | -64.6* | 4.3% | -7.5% | ? | -7.6%
COc1ccc(NC(=O)CSc2oc(-c3ccc(F)cc3)nc2S(=O)(=O)c2ccc(C)cc2)c(OC)c1 | -8.3 | 4.3%[46.1 µM] | -8.4%[46.1 µM] | / | -3.2%
Cc1ccc(S(=O)(=O)N2CCOCC2)cc1C(=O)OC(C)C(=O)c1ccccc1 (stereo not given) | -38.7 | -28.4%[46.1 µM] | -2.4% | 3.55µM* | -18.1%
Cc1c(C(=O)NCCN2CCOCC2)cnn1-c1nccc(-c2cc3ccccc3o2)n1 | / | / | / | / | -20.6%
CC(=O)c1c(C)[nH]c(C(=O)Nc2nc(-c3ccc(-c4ccccc4)cc3)cs2)c1C | -39.0 | ? | ? | ? | 11.2µM*
Cc1ccc(N=Nc2ccc(O)c3ncccc23)cc1 | -95.5* | ? | ? | ? | -18.5%
CCOC(=O)C1=C2C=C(OC)C=CC2OC1CN(CC)CC (stereo not given) | / | -17.3%[46.1 µM] | / | / | /
CC(C)CN(C(=O)CSc1nc2ccccc2o1)c1c(N)n(Cc2ccccc2)c(=O)[nH]c1=O | -30.2 | ? | -2.1% | -2.1% | -17.9%

Screening data (PubChem BioAssay)
